Reference: PubChem BioAssay (NCI)
Compounds without any hit were thinned out: in the full panel of roughly 83,000, 20% have a hit.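 96-well plates, one dose, 48 hours. Percent growth reported; active if below 10.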 A number with no mark means an inactive call. The source made the active and inactive calls.

What was measured:
Experiment in all cases: NCI-60 one-dose screen, 48 h (100 = growth as untreated, 0 = no growth, -100 = all killed)
Details in all cases: 10 µM unless noted
[1] = tested on: DU-145 prostate
[2] = tested on: K-562 leukemia
[3] = tested on: MALME-3M melanoma
[4] = tested on: MDA-MB-231 breast
[5] = tested on: RXF 393 renal
[6] = tested on: SF-268 CNS
[7] = tested on: SF-295 CNS
[8] = tested on: UACC-257 melanoma
[9] = tested on: M14 melanoma
[10] = tested on: SF-539 CNS

SMILES | growth [1] | growth [2] | growth [3] | growth [4] | growth [5] | growth [6] | growth [7] | growth [8] | growth [9] | growth [10]
COc1cc(Cn2cc3c(c2)-c2oncc2CC3)cc(OC)c1OC | -11% (active) | 12% | 56.5% | 28.9% | 46.1% | 18.4% | -3.52% (active) | 81.2% | 10.7% | –
S=C1CC(=S)NC(=S)N1 | 108% | 119% | 121% | 106% | 107% | 102% | 116% | 105% | 103% | –
COc1cc(-c2nn(-c3cccc(NC(=O)c4ccc(N5CCOCC5)c(C(F)(F)F)c4)c3)cc2-c2ccncc2)ccc1Cl | 10.9% | 1.22% (active) | 36.2% | -25.2% (active) | -45.2% (active) | 22.5% | – | 24.3% | 1.42% (active) | -68.9% (active)
COc1cc(Nc2nc(N[C@H]3CCCC[C@@H]3N)nc3cc[nH]c(=O)c23)cc(OC)c1 | 41.7% | 24.6% | 91.6% | 38.4% | 10.9% | 48.1% | – | 7.33% (active) | 40.2% | -3.04% (active)
COc1ccc(C2C=C(c3ccc(OC)c(OC)c3)N=C3SC=C(C)N32)c(Br)c1 (stereo not drawn) | 109% | 96.5% | 99% | 112% | 106% | 105% | – | 117% | 101% | 93.6%
Cc1cc(C(C)(C)C)ccc1S | 116% | 99.8% | 113% | 115% | 103% | 102% | 102% | 108% | 112% | –
Cc1cc(C)n(-c2nnc3n2N=C(c2ccc(-c4ccccc4)cc2)CS3)n1 | 66.2% | 6.94% (active) | 43.5% | 51.1% | 5.5% (active) | 56.7% | – | 53.7% | – | 38.7%
O=C(Nc1cccc(-n2cc(-c3ccncc3)c(-c3ccc(Cl)c(O)c3)n2)c1)Nc1ccc(Cl)c(C(F)(F)F)c1 | -17% (active) | -20.8% (active) | -16.6% (active) | -36.4% (active) | -76% (active) | -34.5% (active) | – | -54% (active) | -25.5% (active) | -26.1% (active)
COc1ccc(C2=CC(c3cc(OC)c(OC)c(OC)c3)NC(=O)N2)cc1OC (stereo not drawn) | -17.1% (active) | 10.6% | 11.2% | 21.8% | 0.616% (active) | 32.2% | 6.53% (active) | 57.2% | 17.2% | –
COc1ccc(C2C=C(c3ccc(Cl)cc3)N=C3SC=C(C)N32)c(Br)c1 (stereo not drawn) | -31.5% (active) | 5.84% (active) | 43.6% | 58.2% | -7.69% (active) | 43.4% | – | 39.4% | 28.3% | 37.3%
Nc1cc2c([nH]c[n+]2CC#CCCl)c(SCC#CCCl)n1 | -5.81% (active) | 5.47% (active) | -46.4% (active) | -50.2% (active) | -90.5% (active) | -9.39% (active) | – | -59.5% (active) | -90.9% (active) | -75.3% (active)
O=C(Nc1cccc(-n2cc(-c3ccncc3)c(-c3ccc(Cl)c(O)c3)n2)c1)c1ccccc1 | 56.9% | 60.7% | 53.1% | 63.2% | 0.59% (active) | 68.3% | – | 44.2% | 54.9% | 74.7%
CCOC(=O)c1ccc2c(c1)c1c(C)c3cccnc3c(C)c1n2C | 52.7% | 39.5% | 68.7% | 50.7% | 75.6% | 50.9% | – | 115% | 53.2% | 67%
O=C(Nc1cccc(-n2cc(-c3ccncc3)c(-c3ccc(Cl)c(O)c3)n2)c1)Nc1ccc(Cl)c(Cl)c1 | 25.9% | 11.4% | 10.3% | -0.72% (active) | 4.46% (active) | 29.1% | – | -17.3% (active) | 17.2% | 37%
COc1cc(-c2nn(-c3cccc(NC(=O)Nc4cccc(C(F)(F)F)c4)c3)cc2-c2ccncc2)ccc1Cl | 9.75% (active) | 1.6% (active) | -32.1% (active) | -28.8% (active) | -69.8% (active) | 2.35% (active) | – | -52.9% (active) | -61.5% (active) | -34.2% (active)
COc1cc(C2CC(c3ccc4c(c3)OCO4)=NN2C=O)cc(OC)c1OC (stereo not drawn) | 31.7% | 17.6% | -3.87% (active) | 68% | 45.7% | 44.8% | -1.84% (active) | 65.3% | 26.7% | –
O=S(=O)(NCCNc1nccc(-c2c(-c3ccc(F)cc3)nc3sccn23)n1)c1ccc(F)cc1 | 75.9% | 56.7% | 76.8% | 78.4% | 70% | 79.2% | – | 102% | 73.7% | 102%
COc1ccc(N2CCN(Cc3cc(C(=O)/C=C/c4c[nH]c5ccccc45)ccc3O)CC2)cc1 | 114% | 101% | 95.6% | 103% | 104% | 101% | – | 102% | 102% | 96.6%
OC(c1cc2cc(Br)ccc2c2cc(Br)ccc12)C1CCCCN1 (stereo not drawn) | -93.5% (active) | -72.2% (active) | -57.5% (active) | -73.5% (active) | -94.1% (active) | -84.5% (active) | – | -82.9% (active) | -75.8% (active) | -82.9% (active)
COc1cc(-c2nn(-c3cccc(NC(=O)c4ccccc4)c3)cc2-c2ccncc2)ccc1Cl | 11.6% | 2.59% (active) | 22.4% | 5.8% (active) | -19.2% (active) | 18.7% | – | 8.64% (active) | -3.82% (active) | -15% (active)
O=S(=O)(NCCNc1nccc(-c2c(-c3ccc(O)cc3)nc3sccn23)n1)c1cccc2ccccc12 | 115% | 91.4% | 100% | 110% | 104% | 99% | – | 94.4% | 105% | 100%
COc1cc(-c2nn(-c3cccc(NC(=O)c4cccc(C(F)(F)F)c4)c3)cc2-c2ccncc2)ccc1Cl | 2.16% (active) | 6.11% (active) | 10.1% | 4.67% (active) | -42.8% (active) | 30.5% | – | 34.5% | 12.3% | -48.8% (active)
COc1ccc(/C=C/c2c(C(C)=O)c(C)nc3ccccc23)cc1 | 97.7% | 52.4% | 101% | 82.8% | 86.6% | 97.5% | 85.3% | 64.7% | 99.2% | –
C=CCSc1n[nH]c(-c2cccs2)n1 | 121% | 85.6% | 110% | 121% | – | 111% | 106% | 76.4% | 104% | 98.3%
COc1ccc(N=Cc2c(O)ccc3c2oc2cc(Cl)c(O)c(Cl)c23)cc1 | 125% | 81.1% | 106% | 107% | – | 105% | 115% | 76.5% | 94.9% | 96.7%
N=C(N)c1ccc(-c2ccc(-c3cncc4ccccc34)s2)cc1F | -91% (active) | -50.6% (active) | -81% (active) | -85.2% (active) | – | -74.4% (active) | -95.1% (active) | 111% | 96.3% | -97.7% (active)
COc1cc(/C=C/C(=O)c2cccc(-n3cc(-c4cc(OC)c(OC)c(OC)c4)[nH]c3=O)c2)cc(OC)c1OC | 12.5% | 0.136% (active) | 28.9% | 35.4% | -79.5% (active) | 20.9% | – | 37.2% | -0.87% (active) | -86.1% (active)
COc1cc(-c2nn(-c3cccc(NC(=O)c4ccc(Cl)c(C(F)(F)F)c4)c3)cc2-c2ccncc2)ccc1Cl | 65.4% | 8.65% (active) | 16.8% | 25.8% | -0.403% (active) | 46.7% | – | 23.5% | 26.2% | 33%
O=C(/C=C/c1c[nH]c2ccccc12)c1ccc(O)c(CN2CCN(c3ccc(F)cc3)CC2)c1 | 107% | 103% | 101% | 98.7% | 108% | 94% | – | 115% | 99.4% | 98.3%
Cc1[nH]c2ccc(F)cc2c1CCNC(=O)C1CCN(C(=O)c2ccccc2)C1 (stereo not drawn) | 87.6% [25 µM] | 91.9% [25 µM] | 73.3% [25 µM] | 82% [25 µM] | – | 85.1% [25 µM] | 96.4% [25 µM] | 99.6% [25 µM] | – | 83% [25 µM]
